Screening data as filed in PubChem BioAssay.
HPGD inh: HPGD (human) dehydrogenase inhibition. P15428. purified HPGD, NADH fluorescence kinetic, PGE2 substrate. Potency, µM, for inactives: at the top dose activity change, negative = inhibition, most hits filed as inhibitors. 150,000 compounds, 4.3% hits; further: potency means the concentration at half of the fitted maximal effect
Target sequence (P15428 whole entry, looked up): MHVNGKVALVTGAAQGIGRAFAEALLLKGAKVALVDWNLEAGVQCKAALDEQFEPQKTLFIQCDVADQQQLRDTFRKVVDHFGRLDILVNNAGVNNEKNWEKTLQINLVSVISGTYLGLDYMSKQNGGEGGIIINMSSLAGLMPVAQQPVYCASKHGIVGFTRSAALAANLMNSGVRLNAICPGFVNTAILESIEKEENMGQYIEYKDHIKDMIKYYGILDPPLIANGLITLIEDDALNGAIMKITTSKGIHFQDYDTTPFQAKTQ
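20 nM HPGD preincubated 15 min at room temperature with compound in 50 mM Tris-HCl pH 8, 0.01% Tween 20. Started with 1 mM NAD+ and 30 uM prostaglandin E2; NADH fluorescence (360/450 nm) read 5 times over 30-s intervals, last minus first.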
ALOX12 inhib: blocks human 12-lipoxygenase activity. P18054. purified 12-hLO, xylenol orange hydroperoxide absorbance. Potency, µM (doses to about 57.1 µM), for inactives: top-dose activity change, negative = inhibition, actives largely listed as inhibitors. 150,000 compounds, 0.12% hits. AID 1452; active means well fitted inhibition curve with a large enough effect; inconclusive means small, poorly fitted or top-dose-only effect; further: potency means the concentration at half of the fitted maximal effect; nearly all actives have a fitted effect of over 55% in size
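Purified human 12hLO (150 nM final) was preincubated with compounds for 15 min at room temperature in 25 mM Hepes pH 7.0, 0.01% Triton X-100, then reacted with 40 uM arachidonic acid for 30 min. Hydroperoxide was detected with ferrous iron/xylenol orange.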
ALDH1A1 inh: ALDH1A1 (human) enzyme inhibition. 220,000 compounds, 7.3% hits. Purified ALDH1A1, NADH fluorescence, propionaldehyde substrate. Potency, µM (highest dose often 75.3 µM), for inactives: at the highest dose activity, negative = inhibition, most hits filed as inhibitors. AID 1030;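 further: potency means the concentration at half of the fitted maximal effect; plate controls were no enzyme wells and a reference inhibitor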
Target sequence (P00352 whole entry, looked up): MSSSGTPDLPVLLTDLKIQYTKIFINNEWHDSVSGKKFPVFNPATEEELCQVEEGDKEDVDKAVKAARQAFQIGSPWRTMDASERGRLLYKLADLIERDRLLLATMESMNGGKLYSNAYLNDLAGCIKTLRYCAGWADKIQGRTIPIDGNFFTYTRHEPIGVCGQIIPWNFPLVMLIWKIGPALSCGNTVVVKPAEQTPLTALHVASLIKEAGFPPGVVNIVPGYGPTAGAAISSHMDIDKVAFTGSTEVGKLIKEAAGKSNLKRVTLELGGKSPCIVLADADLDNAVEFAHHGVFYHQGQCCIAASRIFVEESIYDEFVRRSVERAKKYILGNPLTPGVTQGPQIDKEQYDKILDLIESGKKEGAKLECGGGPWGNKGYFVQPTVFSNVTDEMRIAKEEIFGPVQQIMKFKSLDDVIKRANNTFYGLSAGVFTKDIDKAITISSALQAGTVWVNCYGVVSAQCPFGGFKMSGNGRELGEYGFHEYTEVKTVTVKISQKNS
Lamin A splicing: changes lamin A minigene splicing in HeLa cells. HeLa LMNA splicing GFP/RFP minigene ratio, 48 h. Potency, µM (titrated, usually from 46.1 µM), inactives show at the top dose ratio change, negative = inhibition, most hits filed as inhibitors. 200,000 compounds, 0.01% hits; active means well fitted inhibition curve with a large enough effect in the signal ratio, with a control signal flat, not every such curve was filed as active; inconclusive means small, poorly fitted or top-dose-only effect, or effect the other way, or a change in a side signal; the % refers to the signal ratio; further: potency means the concentration at half of the fitted maximal effect
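Read-out is the ratio of GFP to DsRed2 object intensity, acquired by 488 nm laser-scanning cytometry on HeLa lamin A-EGFP minigene reporter cells. Compound incubation 48 hrs at 37 °C in Opti-MEM with 2% FBS; DMSO 0.5% final.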
PNC assembly inh: inhibitors of perinucleolar compartment assembly; PC3M PTB-GFP, PNC prevalence imaging, 16 h; active compounds read low; activity change (PNC), negative = inhibition, % at 10 µM; 140,000 compounds, 3.1% hits; AID 2417;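 active means readout at or below -70, meaning at least 70% loss of cells showing the perinucleolar compartment, a nuclear body marking cancer cells; inconclusive means readout between -30 and a set limit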;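 further: plate controls were DMSO wells for no effect and camptothecin positive control wells for full effect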
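Read-out is percentage of cells bearing a perinucleolar compartment, from automated 20x imaging of fixed, Hoechst-stained PC3M PTB-GFP cells. Cells were seeded 4 h, then exposed 16 h to compound (23 nl of library stock) in duplicate plates.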
The depositor's hits bear a star; ? = inconclusive; / = no result shown; [ ] = dose if it differs, or a comment. An excerpt weighted towards active compounds, which were near 10% of everything screened. Unless noted, the call rests on the fitted dose curve; in most records, active means well fitted inhibition curve with a large enough effect (not every such curve was filed as active); inconclusive means small, poorly fitted or top-dose-only effect, or another doubt; inactive means no such curve, though single readings can be large or run the other way. Unless noted, on the % scale 0 is the no-effect control and ±100 the full control effect.

SMILES	HPGD inh	ALOX12 inhib	ALDH1A1 inh	Lamin A splicing	PNC assembly inh
S=C1NCN(Cc2cccnc2)CN1	/	/	0%	/	/
C=CCNC(=S)NNc1nc(Nc2ccccc2)nc(N2CCCCC2)n1	/	/	16µM*	6%[46 µM]	/
CC(C)CC(=O)NCC(c1ccc2c(c1)OCO2)N1CCN(c2ccccc2F)CC1 (centres undefined)	/	/	/	-4%[46 µM]	/
O=C(/C=C/c1ccc(Cl)c(Cl)c1)NCc1ccco1	?	-4%	-4%	11%	-10
O=C(c1cc(N2C(=O)C3C4CCC(C4)C3C2=O)ccc1Cl)N1CCN(c2ccccc2F)CC1 (centres undefined)	-3%	1%	-2%	-5%	-119*
Cc1nc(NC(=O)CSc2nc3cccnc3n2C2CCCCC2)sc1C	-12%	0%	-3%	0%	-125*
COc1ccc(C(=O)NCC(=O)OCC(=O)Nc2cc([N+](=O)[O-])ccc2F)cc1	/	/	1.6µM*	/	/
O=S(=O)(NC1CCCCC1Oc1ccccc1)c1ccc(Cl)cc1 (centres undefined)	-2%	4%	?	?	?
CC(=O)Nc1ccc(S(=O)(=O)Oc2ccc(C(=S)N3CCCCC3)cc2)cc1	16µM*	3%	14µM*	?	?
CN1CCC2(CC1)N=C(c1ccc(F)cc1)C(=S)N2C(=O)c1ccc(C(C)(C)C)cc1	/	-4%	18µM*	?	20
CC[C@H]1C2=C3C(CC[C@H]4C(OCc5ccc(F)cc5C(F)(F)F)OC[C@](C)([C@@H]34)N(C(=O)OC(C)(C)C)C2)C(COC)C1COC (some centres undefined)	-6%	0%	0%	/	/
CSc1cccc(NC(=O)Cn2cccc2)c1	14µM*	-1%	0.63µM*	8%	-8
CCc1ccc(NC(=O)c2sc3ncnc(N(C)C4CCCCC4)c3c2C)cc1	/	/	/	7%[46 µM]	/
COC(=O)c1ccc(CNC(=O)COC(=O)CC23CC4CC(CC(Br)(C4)C2)C3)cc1	-26%	-7%	13µM*	-7%	?
CC(=O)c1cccc(NC(=S)NC(=O)c2cccc(Cl)c2)c1	?	-27%	20µM*	-1%	?
COc1ccc(-n2cc(C(=O)c3ccc4ccccc4c3O)cn2)cc1	/	/	-12%	/	/
Cc1[nH]c(=O)[nH]c(=O)c1S(=O)(=O)N1CCCC(C(=O)N2CCN(c3ccccc3Cl)CC2)C1 (centres undefined)	-25%	-7%	3%	-1%	-17
COC(=O)c1cc(=O)n(CCc2ccccc2)c(=Nc2ccc(F)cc2)s1	-9%	-9%	0%	?	-83*
CSc1ccccc1NC(=O)CN(Cc1ccccc1)S(C)(=O)=O	-6%	-4%	-9%	15%	49
Cc1noc(NC(=O)c2ccccc2)c1C#N	-27%	3%	10µM*	-1%	-18
CCc1c(C)sc(NC(=S)Nc2cccnc2)c1C(=O)OC	/	/	9.5µM*	?	/
Cc1ccc2nc3nc4ccc[nH]c4cc3c2c1	/	/	-1%[13.5 µM]	/	/
Cn1c(=O)oc2cc(S(=O)(=O)Nc3cccc(C(=O)O)c3)ccc21	-6%	-2%	14%	8%	-21
Cc1ccccc1/C=C\C1=NCCN1	/	-3%	/	/	/
CCC[C@@H]1C[C@@]1(CCC)C(NC(=O)c1ccccc1)c1cccc(Cl)c1 (some centres undefined)	-6%	2%	3%	/	/
SMILES	HPGD inh	ALOX12 inhib	ALDH1A1 inh	Lamin A splicing	PNC assembly inh
O=C1NC(=Nc2ccccc2)/C(=C/c2ccco2)S1	-14%	-3%	?	?	-19
COc1ccc(CCNC(=O)C2CCN(S(=O)(=O)c3ccc(Cl)cc3)CC2)cc1OC	-8%	-1%	-7%	-24%	-100*
CCc1nc(C)ccc1OC(=O)C12CC3CC(CC(C3)C1)C2	-21%	-5%	18µM*	-7%	13
Cc1ccc(NS(=O)(=O)c2ccc(C)c(C(=O)N3CCN(C)CC3)c2)cc1	-5%	0%	-3%	2%	9
CC1=C(C(=O)Nc2ccccc2)C2(CCCCC2)C(C#N)=C(SCC(N)=O)N1	-12%	-5%	-8%	1%	21
Cc1nc(NCc2ccccc2)c2nc(-c3ccccc3)n(C(C)CN(C)C)c2n1 (centres undefined)	-22%	-5%	?	/	/
CCOC(=O)c1ccc(NC(=O)CSc2nc3ccccc3c(=O)n2CCC(=O)NC2CCCCC2)cc1	/	/	/	27%[46 µM]	/
COc1ccc(OC)c2[nH]c(=O)c(CCNC(C)=O)cc12	-4%	-2%	10%	-5%	?
CC(=O)N1CCC(=NNS(=O)(=O)c2ccc(C)c([N+](=O)[O-])c2)CC1	-1%	0%	10µM*	2%	-20
COc1cccc(NC(=O)N2CCC(CN3CCOCC3)CC2)c1	/	/	/	17%[46 µM]	/
CCCN(CCC)C(=O)CSc1nc2ccccc2c(=O)n1CC1COc2ccccc2O1 (centres undefined)	-13%	2%	11µM*	7%	30
O=C1NC(=S)N/C1=C/c1cccc([N+](=O)[O-])c1O	-27%	-10%	22µM*	1%	61
COCC1CCN(Cc2nc(-c3cccs3)no2)C1 (centres undefined)	/	/	28µM*	/	/
COCCN(C(=O)Cc1cccs1)C(C(=O)NC1CCCC1)c1ccc(OC)c(OC)c1 (centres undefined)	/	/	-14%	/	/
CCOc1ccc(-c2c(C)nn3c(-c4ccccc4)c(C(=O)NCCOC)cnc23)cc1OCC	/	/	/	4%[46 µM]	/
O=C(NC(=S)Nc1ccc2c(c1)C(=O)c1ccccc1C2=O)c1ccc(F)cc1	-15%	2%	11µM*	12%	22
O=C(NC(=S)Nc1ccc(S(=O)(=O)NC2CCCCC2)cc1)c1cccs1	/	5µM*	2%	?	?
CCN(CC)c1ccc(NC(=O)CSc2nc(C)cc(=O)[nH]2)cc1	-2%	-6%	10%	4%	-10
CCOC(=O)CSc1nnc(CNC(=O)c2ccc(S(=O)(=O)N3CCCC3)cc2)n1C	-2%	-3%	19µM*	7%	26
CC1CCCCN1C(=O)/C(=C\c1ccccc1)c1ccccc1 (centres undefined)	14µM*	6%	-5%	6%	28
CCOC(=O)c1ccc(N2C(=O)c3n[nH]c(C)c3C2c2ccc(OC)cc2OC)cc1 (centres undefined)	-29%	0%	-5%	-13%	-119*
O=c1c(O)cc(C2Oc3cc(O)cc(O)c3CC2O)cc2c(C3Oc4cc(O)cc(O)c4CC3O)cc(O)c(O)c12 (centres undefined)	13µM*	-10%	-15%	-18%	/
O=C(O)CCCC(=O)Nc1ccc(C(=O)N2CCCCC2)c(Cl)c1	0.45µM*	3%	-2%	0%	?
COc1ccc(-c2nc3ccccc3c(=O)n2CCCN2CCOCC2)cc1	-9%	-4%	-5%	2%	?
COc1cc(NC(=O)C2CCN(S(=O)(=O)c3c(C)noc3/C=C/c3ccccc3F)CC2)cc(OC)c1OC	/	/	/	4%[46 µM]	/
CCCCOC(=O)CNc1n[nH]c(=S)[nH]c1=O	25µM*	-2%	?	22%	?
CCC1Nc2ccccc2-c2nnc(SC)nc2O1 (centres undefined)	-12%	-9%	-10%	-4%	39
COc1ccc(Cl)cc1NC(=O)CN1CCCCCC1	/	/	18µM*	/	/
COc1ccc(CNc2ccc(-c3ccccc3OC)nn2)cc1	16µM*	3%	-9%	-9%	?
